Experimental findings from PubChem BioAssay (NCI) are described below.

About 83,000 compounds went through this panel and 20% of them were active in at least one assay; those are over-represented in the sample as a whole.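 In brief: 96-well plates, 48 h treatment, single concentration, percent growth endpoint.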 Active and inactive are the calls of the source.

This assay deals with NCI-H522 lung. The assay is described as follows: NCI-60 one-dose screen, 48 h (100 = growth as untreated, 0 = no growth, -100 = all killed). The following applies: 10 µM unless noted. On the procedure:
Growth inhibition of the NCI-H522 human Non-Small Cell Lung tumor cell line is measured as a screen for anti-cancer activity. Cells are grown in 96 well plates and exposed to the test compound for 48 hours. Compounds are tested at a single concentration, which is 10^-5 M for most compounds. The reported endpoint is percent growth (GI% or GIPRCNT), where numbers from 0 - 100% represent growth inhibition, and numbers from -100% - 0 represent cell death. For example, a value of 40 represents 60% growth inhibition. A value of 0 means no net growth occurred over the course of the experiment. A value of -40 indicates 40% of cells at the beginning of the experiment died by the end of the experiment. A value of -100 means all cells are dead at the end of the experiment.
NCI-60 Human Tumor Cell Lines Screen was performed using the standard one-dose NCI protocol, which is described in more detail at https://dtp.cancer.gov/discovery_development/nci-60/default.htm.
Compounds with GIPRCNT values below 10 were considered active. Activity score was based on GIPRCNT using the following formula: […]
Score is 0 for GIPRCNT values of 100 or above, 50 for GIPRCNT values of 0, and 100 for GIPRCNT values of -100.
With `COc1ccc(C2=C(c3cccc(OC)c3)C(=O)c3ccc(C)nc3C2=O)cc1`, the growth was 40.9% (inactive).

For the compound `COc1ccc(C2c3ccc4ccccc4c3Oc3ncn(CCCn4ccnc4)c(=N)c32)cc1OC` (stereo not given), the growth is 72.6% (inactive).

As to `COc1cc(/C=C/C(=O)c2ccc(Nc3nc(NCCO)nc(N4CCOCC4)n3)cc2)cc(OC)c1OC`, the growth is 24.1% (inactive).

As for `COc1ccc(-c2cc(=O)c3c(OC)c4ccoc4c(/C=C/C=O)c3o2)cc1`, the growth was 88.3% (inactive).

Take `COc1cc(C(C)n2cc(-c3ccccc3)nn2)ccc1OC1CCCC1` (stereo not given): the growth was 51.2% (inactive).

As for `NCCOc1ncccc1/C=C1\c2ccccc2-c2ccc([N+](=O)[O-])cc21`, the growth was -20% (active).

As to `CCOc1cccc(/C=N/NC(=O)C(=O)Nc2cccc(C(F)(F)F)c2)c1O`, the growth is -0.686% (active).

Turning to `Nc1nc(N)c2c(n1)NC1(C=C(O)c3ccccc31)C1=C(N2)c2ccccc2C1=O` (stereo not given), the growth is 95.3% (inactive).

As for `O=C(/C=C/c1ccc(F)cc1)c1ccc(Nc2nc(NCCO)nc(Nc3ccc(Cl)cc3)n2)cc1`, the growth is 81.1% (inactive).

Take `Cc1ccccc1CNC(=O)C1CN(c2ccc(Cl)cc2)N(c2ccc(Cl)cc2)C1=O` (stereo not given): the growth was 68.5% (inactive).

In the case of `COc1ccc(-c2cn[nH]c2-c2cc(OC)c(OC)c(OC)c2)cc1OCc1ccccc1`, the growth was -19.7% (active).

In the case of `O=C1C(Cl)=C(NCc2ccco2)C(=O)c2ccccc21`, the growth is 75.9% (inactive).

For `CCOC(=O)c1cc2c(n1Cc1ccccc1)-c1oncc1CCC2`, the growth was 61.4% (inactive).

`O=C(/C=C/c1ccccc1)c1ccc(Nc2nc(NCCO)nc(Nc3ccc(Cl)cc3)n2)cc1`: the growth was 83.3% (inactive).

For `COC(=O)C1(C)COP(=O)(Nc2ccc(OC)cc2)OC1` (stereo not given), the growth was 111% (inactive).

As for `COC(=O)[C@@H]1CCCN1C(=O)[C@H]1CCCN1C(=O)[C@@H](Cc1c[nH]c2ccccc12)NC(=S)Nc1cc(C(F)(F)F)cc(C(F)(F)F)c1`, the growth is 69.8% (inactive).

In the case of `NS(=O)(=O)c1ccc(CCN=C=S)cc1`, the growth was -69.8% (active).

`O=C1CCC(N2C(=O)c3cccc(NCCCCCCOc4ccc(Nc5nccc(Nc6ccccc6)n5)cc4)c3C2=O)C(=O)N1` (stereo not given): the growth was 76.6% (inactive).

As to `Cc1cccc2c(=O)c3c(sc12)c(NCCCNCCO)nc1ccccc13`, the growth was 58.6% (inactive).

`O=C(Nc1ccc(-c2nc3cc4ccccc4cc3[nH]2)cc1)c1cccc(Br)c1`: the growth was 16.3% (inactive).

For `CCCCCCC(O)(c1ccc(F)cc1)C(CN1CCOCC1)c1ccccc1` (stereo not given), the growth is 26.9% (inactive).

As for `O=C(CSc1ncccc1C(=O)O)Nc1ccc(Oc2ccccc2)cc1`, the growth was 105% (inactive).

As to `COc1cc2nc(NC3CCCC3)nc(NC3CCN(C(C)C)CC3)c2cc1OC`, the growth is 62.6% (inactive).

As for `COc1cc(C2C3=C(COC3=O)N(CCO)c3cc4c(cc32)OCCO4)cc(OC)c1O` (stereo not given), the growth is -23.4% (active).

With `O=c1oc2ccc(F)cc2c(=O)n1-c1ccc(Br)cc1F`, the growth is -17.9% (active).

Take `COc1ccc(CSc2nnc(SCC(=O)Nc3ccc(Cl)cc3)s2)cc1`: the growth is 67.7% (inactive).

Regarding `COc1ccc(N)c(-c2cc3c(c4c2[nH]c2ccc(OC)cc24)CCCC3)c1`, the growth was 57.1% (inactive).

For the compound `CCOc1cccc(/C=N\Nc2nc(=O)cc(C(=O)OC)s2)c1O`, the growth was 79.3% (inactive).

For the compound `COc1cc(/C=C2\CN(C)C/C(=C\c3cc(CN4CCCCC4)c(O)c(OC)c3)C2=O)cc(CN2CCCCC2)c1O`, the growth is 39.8% (inactive).

For the compound `O=S1(=O)N(Cc2ccccc2)[C@@H](Cc2ccccc2)C2O[C@H]2[C@H](Cc2ccccc2)N1Cc1ccccc1` (stereo not given in full), the growth is 49.3% (inactive).

In the case of `COc1ccc(Cn2c(Br)c3c(c2-c2cc(OC)c(OC)c(OC)c2)CCc2sc(NC(C)=O)nc2-3)cc1`, the growth is 13.4% (inactive).

Turning to `O=C(Cc1ccccc1)NC(c1ccc(Cl)cc1)c1c(O)ccc2ccccc12` (stereo not given), the growth was -8.23% (active).

Take `O=c1nc2sc3nc4ccccc4cc3cc-2s1`: the growth was 122% (inactive).

Turning to `O=C(/C=C/c1ccc(C(F)(F)F)cc1)c1ccc(Nc2nc(NCCO)nc(Nc3ccc(Cl)cc3)n2)cc1`, the growth is 65.3% (inactive).

For `CCOc1ccc2nc(C)cc(Nc3ccc(Br)cc3)c2c1`, the growth is 107% (inactive).

Take `CSc1nc2c(c(=O)[nH]1)N=C1c3ccccc3C(=O)C1C(c1ccc(F)cc1)N2` (stereo not given): the growth was 75.9% (inactive).

Regarding `Nc1ccc(-n2c(=O)oc3ccc(Cl)cc3c2=O)c(Cl)c1`, the growth was -20.1% (active).

Consider `O=C(Nc1ccc(N2CCNCC2)cn1)c1[nH]ncc1Nc1ncnc2sccc12`, for which the growth is -3.84% (active).

As to `CN=c1ccc2nc3ccc(N)cc3sc-2c1`, the growth is 10.5% (inactive).

Consider `C#CCn1cc(C=C2C(=O)NC(=O)NC2=O)c2cc(Cl)ccc21`, for which the growth is 71.7% (inactive).
